An excerpt weighted towards active compounds, which were near 12% of everything screened.
AmpC no deterg: inhibitors of E. coli AmpC beta-lactamase without detergent | AID 485341 | Potency, µM (top dose mostly 57.1 µM), for inactives: at the top dose activity change, negative = inhibition, hits mostly inhibitors | 330,000 tested, 0.52% active | AmpC nitrocefin hydrolysis, absorbance 480 nm, 0.0001% Triton;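 further: plate controls were no compound for no effect and no enzyme for full effect; nearly all actives have a fitted effect of over 20% in size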
Target sequence (P00811 whole entry, looked up): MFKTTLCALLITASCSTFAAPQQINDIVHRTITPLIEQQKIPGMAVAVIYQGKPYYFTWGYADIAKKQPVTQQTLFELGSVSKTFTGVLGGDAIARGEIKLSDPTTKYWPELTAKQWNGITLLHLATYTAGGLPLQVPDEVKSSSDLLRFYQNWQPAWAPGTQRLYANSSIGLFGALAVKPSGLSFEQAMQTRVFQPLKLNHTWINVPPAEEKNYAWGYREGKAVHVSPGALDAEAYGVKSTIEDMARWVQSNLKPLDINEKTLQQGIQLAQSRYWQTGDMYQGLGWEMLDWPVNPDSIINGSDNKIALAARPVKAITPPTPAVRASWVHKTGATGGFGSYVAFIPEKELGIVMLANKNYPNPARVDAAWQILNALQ
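20 mM phosphate pH 7.0 + 0.01% (detergent screen) or 0.0001% Triton X-100; 5.3 nM AmpC reagent; cpd preinc 15 min RT; nitrocefin (800 uM stock) to start; A480 q20 s × 4 min; Activity was normalised to no-enzyme and no-compound control wells.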
Pf growth 96h: P. falciparum growth inhibition at 96 hour, primary screen for plastid delayed-death inhibitors; P. falciparum luciferase reporter growth, 96 h; Potency, µM (highest dose often 28.7 µM), for the others: at the highest dose activity change, negative = inhibition, actives largely listed as inhibitors; 320,000 tested, 6.9% active; AID 504834; further: on the % scale 0 is the no-effect control and ±100 the full control effect
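Plates of compound plus infected erythrocytes (2% hematocrit, 0.05% parasitemia final) incubate 96 hours, 37 C, 5% CO2. Detection reagent added; reduced luminescence from the parasites' luciferase reporter flags inhibition.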
SARS PLpro yeast: inhibitors of SARS-CoV papain-like protease in yeast; Potency, µM (titrated, usually from 32.9 µM), for inactives: at the top dose activity, positive = growth rescue, most hits filed as activators; AID 485353; S. cerevisiae expressing SARS-CoV PLpro, growth rescue; 330,000 tested, 0.19% active; calls by dose curve; further: 0% is about no effect; nearly all actives have a fitted effect of over 55% in size
AmpC detergent: inhibitors of E. coli AmpC beta-lactamase with detergent. 370,000 tested, 0.041% active. AmpC hydrolysis of nitrocefin, absorbance 480 nm, 0.01% Triton. Potency, µM (top dose mostly 114 µM), without a hit: at the highest dose activity change, negative = inhibition, hits mostly inhibitors;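 further: 0% = no-compound wells and -100% = no-enzyme wells; nearly all actives have a fitted effect of over 25% in size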
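AmpC (5.3 nM in the dispensed reagent) in 20 mM phosphate pH 7.0 with 0.01% (detergent screen) or 0.0001% Triton X-100 was preincubated with compounds for 15 min at room temperature. Nitrocefin was then added from an 800 uM solution, and hydrolysis was followed at 480 nm.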
Sm TGR block: blocks Schistosoma mansoni thioredoxin glutathione reductase | Potency, µM (highest dose often 114 µM), inactives show at the top dose activity change, negative = inhibition, most hits filed as inhibitors | Q962Y6 | purified TGR, DTNB reduction, TNB absorbance 405 nm | 360,000 tested, 3% active; further: on the % scale 0 is the no-effect control and ±100 the full control effect; nearly all actives have a fitted effect of over 60% in size
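TGR 20 nM + NADPH 100 uM (dispensed conc.), cpd preinc 15 min RT; start with NADPH (500 uM addition) then DTNB (15 mM addition). Kinetic TNB absorbance, 405 nm filter. Four-parameter Hill fit across titration.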
Pf growth 48h: P. falciparum growth inhibition at 48 hours (one generation) | P. falciparum luciferase growth in erythrocytes, 48 h | Potency, µM (top dose mostly 28.7 µM), inactives show at the top dose activity change, negative = inhibition, usual class: inhibitors | 310,000 tested, 5.9% active; further: on the % scale 0 is the no-effect control and ±100 the full control effect
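Compounds are pin-transferred into medium, infected erythrocytes (2% hematocrit, 0.1% parasitemia final) are added, and plates sit one parasite generation at 37 C in 5% CO2. Detection reagent is then added and luminescence measured.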
Numbers without * were called inactive. Unless noted, the call rests on the fitted dose curve; in most records, active means well fitted curve in the direction sought with a large enough effect; inconclusive means small, poorly fitted or top-dose-only effect, or another doubt; inactive means no such curve, though single readings can be large; an effect the other way counts as inactive or inconclusive. Potency means the concentration at half of the fitted maximal effect.

For COCc1ccc(C(=O)NC2CCCN(Cc3ccccc3F)C2)o1 (centres undefined) the results were AmpC no deterg -12.9%, Pf growth 96h inconclusive, SARS PLpro yeast 6.1%, AmpC detergent 1.4%, Sm TGR block -32.1% and Pf growth 48h -2.9%.
Screening Cc1cc(Cl)cc(C)c1OCCCCCn1ccnc1 returned AmpC no deterg 90.4%, Pf growth 96h 0.0%, SARS PLpro yeast -2.2%, AmpC detergent -1.9%, Sm TGR block -10.8% and Pf growth 48h inconclusive.
For Cc1ccc2c(CN3CCN(C(=O)c4ccc(Br)cc4)CC3)cc(=O)oc2c1 the results were AmpC detergent 6.3% and Sm TGR block 3.2%.
Screening CCc1nc2cccnc2n1-c1ccc(CC(=O)O)cc1 returned AmpC no deterg -8.0%, Pf growth 96h 10.4µM*, SARS PLpro yeast 1.8%, AmpC detergent -1.5%, Sm TGR block -9.6% and Pf growth 48h -17.8%.
`O=C(C[C@@H]1C/C=C\C[C@H](Cc2ccc(F)cc2)C(=O)OCCNC1=O)N[C@H](CO)Cc1ccccc1` gave AmpC no deterg 161.5% and SARS PLpro yeast -11.4%.
`CC1=NN(C(C#N)c2ccc(F)cc2)C(c2ccccc2)C1` (centres undefined) gave AmpC no deterg 7.2%, Pf growth 96h 14.7µM*, SARS PLpro yeast -1.0%, AmpC detergent 0.9%, Sm TGR block -0.1% and Pf growth 48h -27.0%.
COc1ccc(CN(Cc2cccnc2)S(=O)(=O)c2ccc(-n3cnnn3)c(OC)c2)cc1 was read as AmpC no deterg 88.3%, Pf growth 96h 21.9%, SARS PLpro yeast -19.4%, AmpC detergent -4.5%, Sm TGR block 1.1% and Pf growth 48h 11.7µM*.
`COc1ccc(/C=C2\CCCc3c2nc2ccccc2c3C(=O)O)cc1OC` gave AmpC no deterg -31.0%, Pf growth 96h 34.9%, SARS PLpro yeast 0.6%, AmpC detergent 4.0%, Sm TGR block 20µM* and Pf growth 48h 13.4%.
`CCCN1CCN(CCNC(=O)Nc2cc(OC)cc(OC)c2)CC1` gave AmpC detergent 4.3% and Sm TGR block -0.8%.
For CC1Oc2ccccc2C=C1/C=N/NC(=O)c1ccccc1 (centres undefined) the results were AmpC no deterg -41.8%, Pf growth 96h inconclusive, SARS PLpro yeast -53.4%, AmpC detergent 5.5%, Sm TGR block -6.4% and Pf growth 48h 2.94µM*.
`Cc1ccc(S(=O)(=O)N(C)C)cc1NC(=O)COc1ccccc1C(=O)Nc1ccccc1` gave AmpC no deterg -49.4%, Pf growth 96h inconclusive, SARS PLpro yeast -3.5%, AmpC detergent -12.0%, Sm TGR block -2.0% and Pf growth 48h 11.7µM*.
Screening Cc1nnsc1C(=O)Oc1ccc(C#N)cc1 returned AmpC detergent 9.9% and Sm TGR block 15.8µM*.
Screening O=C(NCc1ccco1)C12CC3CC(CC(C3)C1)C2 returned AmpC no deterg -19.7%, Pf growth 96h 33.3%, SARS PLpro yeast -6.0%, AmpC detergent -3.4%, Sm TGR block -7.5% and Pf growth 48h inconclusive.
`Cc1c(C)c2c(OCC(=O)NC3CC3)cc3c(c2oc1=O)CCC(C)(C)O3` gave AmpC no deterg 85.5%, Pf growth 96h 11.7µM*, SARS PLpro yeast -7.7%, AmpC detergent -14.7%, Sm TGR block 10.1% and Pf growth 48h inconclusive.
For Cc1cccc(-n2c(=O)c3c(c4cc(C)ccc4n3C)n(CC(=O)NCCC3=CCCCC3)c2=O)c1 the results were AmpC detergent -0.9% and Sm TGR block 3.0%.

Assay outcomes from PubChem BioAssay.
